In the supplement of paper PMC12645437, “Orthogonal IMiD-Degron Pairs Induce Selective Protein Degradation in Cells” (ACS Chemical Biology, 2025):
In all, about 8,300 sequences were measured (“log2 fold change of degron read counts, EGFP-low vs EGFP+ sorted cells (limma voom), compound-induced degradation”: median about -1.1, highest 2% from about 3.2 on). For the sample, the highest values were picked, then their nearest neighbours and some sequences at random.

T1: CRBN, Q96SW2
T1 chain: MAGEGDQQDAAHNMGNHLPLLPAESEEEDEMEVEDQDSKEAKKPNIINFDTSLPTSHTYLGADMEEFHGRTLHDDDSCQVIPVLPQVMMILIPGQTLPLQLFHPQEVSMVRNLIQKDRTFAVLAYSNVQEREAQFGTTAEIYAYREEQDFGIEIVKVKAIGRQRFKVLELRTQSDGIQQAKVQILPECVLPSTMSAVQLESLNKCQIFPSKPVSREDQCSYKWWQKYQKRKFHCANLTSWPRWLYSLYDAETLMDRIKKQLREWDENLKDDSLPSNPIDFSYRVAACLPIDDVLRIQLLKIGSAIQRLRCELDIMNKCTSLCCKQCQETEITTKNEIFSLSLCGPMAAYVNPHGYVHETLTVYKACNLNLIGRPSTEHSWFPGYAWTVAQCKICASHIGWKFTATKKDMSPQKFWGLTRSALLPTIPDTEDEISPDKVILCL


Molecular target: T1, CRBN, Q96SW2
Assay: log2 fold change of degron read counts, EGFP-low vs EGFP+ sorted cells (limma voom), compound-induced degradation; higher = more compound-induced degradation of the degron-EGFP fusion; degrons are variants of IKZF1/3 zinc finger 2; compound dose not given here
Details: Jurkat, 18 h
[1] = compound: compound 19 (5-tert-butyl-thalidomide)
[2] = compound: compound 22 (5-morpholino-thalidomide)
[3] = compound: compound 33 (diphenyl IMiD analogue)
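Further: pooled lentiviral library of zinc finger degron-EGFP fusions in mCherry-positive Jurkat cells, FACS-sorted after compound exposure, with degron abundance counted by next-generation sequencing.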

| Sequence | log2 fold change of degron read counts [1] | log2 fold change of degron read counts [2] | log2 fold change of degron read counts [3] | log2 fold change of degron read counts (compound: thalidomide) |
| --- | --- | --- | --- | --- |
| FWCNICGAGFTQKGNLLRHIKL [46F_47W_49N_50I_52G_53A_54G_55F_67L_, Q9UKT9] | 1.8 | 1.84 | 0.64 | -0.741 |
| FTCDQCGAIFTQKGNLLRHIKL [46F_47T_49D_50Q_52G_53A_54I_55F_67L_, Q9UKT9] | -3.12 | -2.8 | -2.46 | -2.63 |
| LTCEICGFFCTQKGNLLRHIKL [46L_47T_49E_50I_52G_53F_54F_55C_67L_, Q9UKT9] | 0.0809 | 0.0956 | 0.606 | 0.98 |
| FFCNICGAKFTQKGNLLRHIKL [46F_47F_49N_50I_52G_53A_54K_55F_67L_, Q9UKT9] | 1.77 | 1.78 | 0.0329 | -0.6 |
| FQCNVCGAGFTQKGNLLRHIKL [46F_47Q_49N_50V_52G_53A_54G_55F_67L_, Q9UKT9] | -0.572 | -0.754 | -0.58 | 1.66 |
| FQCNQCGRQFTQKGNLLRHIKL [46F_47Q_49N_50Q_52G_53R_54Q_55F_67L_, Q9UKT9] | -3.25 | -3.61 | -3.19 | -2.34 |
| FKCDQCGAQFTQKGNLLRHIKL [46F_47K_49D_50Q_52G_53A_54Q_55F_67L_, Q9UKT9] | -2.9 | -3.7 | -3.4 | -3.16 |
| FECDQCGANFTQKGNLLRHIKL [46F_47E_49D_50Q_52G_53A_54N_55F_67L_, Q9UKT9] | -3.58 | -4.58 | -1.92 | -1.86 |
| FACEQCGAFFTQKGNLLRHIKL [46F_47A_49E_50Q_52G_53A_54F_55F_67L_, Q9UKT9] | -1.43 | -2.96 | -2.14 | -2.45 |
| FVCDVCGAQFTQKGNLLRHIKL [46F_47V_49D_50V_52G_53A_54Q_55F_67L_, Q9UKT9] | -1.63 | 0.889 | 1.87 | 0.809 |
| FQCDVCGAQFTQKGNLLRHIKL [46F_47Q_49D_50V_52G_53A_54Q_55F_67L_, Q9UKT9] | -1.59 | 0.635 | 0.642 | 2.41 |
| FHCDVCGAQFTQKGNLLRHIKL [46F_47H_49D_50V_52G_53A_54Q_55F_67L_, Q9UKT9] | -0.281 | 0.385 | -0.661 | -1.69 |
| FWCDVCGAQFTQKGNLLRHIKL [46F_47W_49D_50V_52G_53A_54Q_55F_67L_, Q9UKT9] | 2.68 | 3.85 | 1.36 | -0.531 |
| FYCDVCGAQFTQKGNLLRHIKL [46F_47Y_49D_50V_52G_53A_54Q_55F_67L_, Q9UKT9] | 2.41 | 3.24 | 1.63 | -0.781 |
| FECDVCGAQFTQKGNLLRHIKL [46F_47E_49D_50V_52G_53A_54Q_55F_67L_, Q9UKT9] | -2.41 | -2.69 | -1.62 | -0.629 |
| FGCPQCGAFFTQKGNLLRHIKL [46F_47G_49P_50Q_52G_53A_54F_55F_67L_, Q9UKT9] | -0.126 | -1.28 | 2.09 | -1.62 |
| FRCSVCGHMFTQKGNLLRHIKL [46F_47R_49S_50V_52G_53H_54M_55F_67L_, Q9UKT9] | -2.17 | -2.3 | -2.41 | -2.23 |
| FVCNVCGAWFTQKGNLLRHIKL [46F_47V_49N_50V_52G_53A_54W_55F_67L_, Q9UKT9] | -2.28 | -1.99 | -1.2 | -1.25 |
